Measured values: PubChem BioAssay (NCATS)
Records with an inconclusive call do not appear. A call without a number means that no potency is given here. Activity calls are given as the source filed them. Calls follow the shape of the dose curve; as a rule, active = well fitted inhibition curve with a large enough effect; inconclusive = small, poorly fitted or top-dose-only effect; inactive = flat fitted curve, though single readings scatter. Peptide text beside a SMILES is read from it.

Legend:
Assay in all cases: qHTS profiling for inhibitors of Plasmodium falciparum proliferation (AID 504749); also: nearly all actives have a fitted effect of over 60% in size
Conditions in all cases: P. falciparum in erythrocytes, SYBR Green DNA, 72 h; series mostly up to 28.7 µM
DIV17 = test system: DIV17
In short: (§1)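 Readout was DNA-dye fluorescence from lysed cultures, ex 485/em 535 nm. Parasitized red cells had grown 72 h with compound; data scaled between 0.29 uM artemisinin and DMSO wells and corrected using vehicle-only plates.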

DIV30 = test system: DIV30
In short: as §1

Dd2 = test system: Dd2
In short: as §1

ECU = test system: ECU
In short: as §1

FAB9 = test system: FAB9
In short: as §1

GB4 = test system: GB4
In short: as §1

HB3 = test system: HB3
In short: as §1

ICS = test system: ICS
In short: as §1

JCK = test system: JCK
In short: as §1

N140 = test system: N140
In short: as §1

P93_24 = test system: P93_24
In short: as §1

P94_40 = test system: P94_40
In short: as §1

PAD = test system: PAD
In short: as §1

PC15 = test system: PC15
In short: as §1

PC26 = test system: PC26
In short: as §1

PC49 = test system: PC49
In short: as §1

SC27B = test system: SC27B
In short: as §1

TAB109 = test system: TAB109
In short: as §1

TAB113 = test system: TAB113
In short: as §1

TAB165 = test system: TAB165
In short: as §1
Potency is read from the fitted curve at half-maximal effect.

SMILES | Potency (DIV17) | Potency (DIV30) | Potency (Dd2) | Potency (ECU) | Potency (FAB9) | Potency (GB4) | Potency (HB3) | Potency (ICS) | Potency (JCK) | Potency (N140) | Potency (P93_24) | Potency (P94_40) | Potency (PAD) | Potency (PC15) | Potency (PC26) | Potency (PC49) | Potency (SC27B) | Potency (TAB109) | Potency (TAB113) | Potency (TAB165)
O=C(O)CCC(=O)C(=O)O | inactive | inactive | inactive | inactive | inactive | inactive | inactive | inactive | inactive | inactive | inactive | inactive | inactive | inactive | inactive | inactive | inactive | inactive | inactive | 
CCN(CC)Cc1cc(Nc2ccnc3cc(Cl)ccc23)ccc1O | 0.114 µM (active) | 0.181 µM (active) | 0.0562 µM (active) | 0.0316 µM (active) | 0.0398 µM (active) | 0.0405 µM (active) | 0.0355 µM (active) | 0.0398 µM (active) | 0.0891 µM (active) | 0.0708 µM (active) | 0.0355 µM (active) | 0.0089 µM (active) | 0.0316 µM (active) | 0.178 µM (active) | 0.161 µM (active) | 0.1 µM (active) | 0.0708 µM (active) | 0.0501 µM (active) | 0.0794 µM (active) | 0.0447 µM (active)
Cc1ccccc1 | inactive | inactive | inactive | inactive | inactive | inactive | inactive | inactive | inactive | inactive | inactive | inactive | inactive | inactive | inactive | inactive | inactive | inactive | inactive | inactive
CC(=O)N[C@@H](CC(=O)O)C(=O)N[C@@H](CCC(=O)O)C(=O)O (Ac-Asp-Glu-OH) | inactive | inactive | inactive | inactive | inactive | inactive | inactive | inactive | inactive | inactive | inactive | inactive | inactive | inactive | inactive | inactive | inactive | inactive | inactive | inactive
C[C@H]1C[C@H]2[C@@H]3CCC4=CC(=O)C=C[C@]4(C)[C@@]3(F)[C@@H](O)C[C@]2(C)[C@@]1(O)C(=O)CO | inactive | inactive | inactive | inactive | inactive | inactive | inactive | inactive | inactive | inactive | inactive | inactive | inactive | inactive | inactive | inactive | inactive | inactive | inactive | inactive
Cc1cn([C@H]2C[C@H](O)[C@@H](CO)O2)c(=O)[nH]c1=O | inactive | inactive | inactive | inactive | inactive | inactive | inactive | inactive | inactive | inactive | inactive | inactive | inactive | inactive | inactive | inactive | inactive | inactive | inactive | inactive
CCCCCCCC(=O)O | inactive | inactive | inactive | inactive | inactive | inactive | inactive | inactive | inactive | inactive | inactive | inactive | inactive | inactive | inactive | inactive | inactive | inactive | inactive | inactive
COC(F)(F)C(Cl)Cl | inactive | inactive | inactive | inactive | inactive | inactive | inactive | inactive | inactive | inactive | inactive | inactive | inactive | inactive | inactive | inactive | inactive | inactive | inactive | inactive
COC(=O)CCC(=O)CN | inactive | inactive | inactive | inactive | inactive | inactive | inactive | inactive | inactive | inactive | inactive | inactive | inactive | inactive | inactive | inactive | inactive | inactive | inactive | inactive
CC(NNC(=O)c1ccccc1)c1ccccc1 (stereo not given) | inactive | inactive | inactive | inactive | inactive | inactive | inactive | inactive | inactive | inactive | inactive | inactive | inactive | inactive | inactive | inactive | inactive | inactive | inactive | inactive
CC(C)(C)C(=O)OCOC(=O)[C@@H]1N2C(=O)[C@@H](N=CN3CCCCCC3)[C@H]2SC1(C)C | inactive | inactive | inactive | inactive | inactive | inactive | inactive | inactive | inactive | inactive | inactive | inactive | inactive | inactive |  | inactive | inactive | inactive | inactive | inactive
CCCCCCCC/C=C\CCCCCCCC(=O)O | inactive | inactive | inactive |  | inactive | inactive | inactive | inactive | inactive | inactive | inactive | inactive | inactive |  | inactive | inactive | inactive |  | inactive | inactive
CC(=O)Oc1c(C)cc(OCC(O)CNC(C)C)c(C)c1C (stereo not given) | inactive | inactive | inactive | inactive | inactive |  | inactive | inactive | inactive | inactive | inactive | inactive | inactive | inactive | inactive | inactive | inactive | inactive | inactive | inactive
COCC(=O)Nc1cc(Sc2ccccc2)ccc1N=C(NC(=O)OC)NC(=O)OC | inactive | inactive | inactive | inactive | inactive | inactive | inactive |  | inactive | inactive | inactive | inactive | inactive | inactive |  | inactive | inactive | inactive | inactive | inactive
NC(=O)c1ncn(C2OC(CO)C(O)C2O)n1 (stereo not given) | inactive | inactive | inactive | inactive | inactive |  | inactive | inactive | inactive | inactive | inactive | inactive | inactive | inactive | inactive | inactive | inactive | inactive | inactive | inactive
Cc1c(C)c2c(c(C)c1O)CC[C@@](C)(CCC[C@H](C)CCC[C@H](C)CCCC(C)C)O2 | inactive | inactive | inactive | inactive | inactive | inactive | inactive | inactive | inactive | inactive | inactive | inactive | inactive | inactive | inactive | inactive | inactive | inactive | inactive | inactive
CCOC(C)=O | inactive | inactive | inactive | inactive | inactive | inactive | inactive | inactive | inactive | inactive | inactive | inactive | inactive | inactive | inactive | inactive | inactive | inactive | inactive | inactive
CCOc1ccc2c(c1)C(C)=CC(C)(C)N2 | inactive | inactive | inactive | inactive | inactive | inactive | inactive |  | inactive | inactive | inactive | inactive | inactive | inactive | inactive | inactive | inactive | inactive | inactive | inactive
Oc1cc(O)c2c(c1)OC(c1ccc(O)c(O)c1)C(O)C2 (stereo not given) | inactive | inactive | inactive |  | inactive |  | inactive | inactive | inactive | inactive | inactive | inactive | inactive | inactive | inactive | inactive | inactive | inactive | inactive | inactive
CO[C@H](C(=O)[C@@H](O)[C@@H](C)O)C1Cc2cc3cc(O[C@H]4C[C@@H](O[C@H]5C[C@@H](O)[C@H](O)[C@@H](C)O5)[C@@H](O)[C@@H](C)O4)c(C)c(O)c3c(O)c2C(=O)[C@H]1O[C@H]1C[C@@H](O[C@H]2C[C@@H](O[C@H]3C[C@](C)(O)[C@H](O)[C@@H](C)O3)[C@H](O)[C@@H](C)O2)[C@H](O)[C@@H](C)O1 (stereo not given in full) | 0.675 µM (active) | 2.39 µM (active) | 0.0891 µM (active) | 0.126 µM (active) | 0.562 µM (active) | 0.675 µM (active) | 0.1 µM (active) | 0.0794 µM (active) |  | 0.126 µM (active) | 0.112 µM (active) | 0.112 µM (active) | 0.158 µM (active) | 0.316 µM (active) | 3.01 µM (active) | 0.708 µM (active) | 0.126 µM (active) | 0.141 µM (active) | 0.0891 µM (active) | 0.126 µM (active)
O=C(O)CN(CCN(CC(=O)O)CC(=O)O)CC(=O)O | inactive | inactive | inactive | inactive | inactive | inactive | inactive |  | inactive | inactive | inactive | inactive | inactive | inactive | inactive | inactive | inactive | inactive | inactive | inactive
COC(C(=O)C(O)C(C)O)C1Cc2cc3cc(OC4CC(OC5CC(O)C(O)C(C)O5)C(O)C(C)O4)c(C)c(O)c3c(O)c2C(=O)C1OC1CC(OC2CC(OC3CC(C)(O)C(O)C(C)O3)C(O)C(C)O2)C(O)C(C)O1 (stereo not given) | 1.51 µM (active) | 3.01 µM (active) | 0.1 µM (active) | 0.178 µM (active) | 1.58 µM (active) | 1.35 µM (active) | 0.1 µM (active) | 0.1 µM (active) |  | 0.199 µM (active) | 0.178 µM (active) | 0.126 µM (active) | 0.224 µM (active) | 0.501 µM (active) | 2.69 µM (active) | inactive | 0.178 µM (active) | 0.158 µM (active) | 0.141 µM (active) | 0.141 µM (active)
IC(I)I | inactive | inactive | inactive | inactive | inactive | inactive | inactive | inactive | inactive | inactive | inactive | inactive | inactive | inactive | inactive | inactive | inactive | inactive | inactive | inactive
